Test [1] is described as follows: Quantitative High-Throughput drug screen in 47 multiple myeloma cell lines against the NCATS MIPE library collection: KMS34_JCRB cell viability assay (AID 1918985). Note: nearly all actives have a fitted effect of over 40% in size. Note: potency is the fitted concentration of half-maximal effect. Put shortly: (§1)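 500 cells/well; MIPE 4.0 drugs pin-transferred; 48 h, 37C, 5% CO2. CellTiter-Glo, 5 min RT, luminescence. Controls: DMSO 100%, media 0%.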
Test [2] in a line: Quantitative High-Throughput drug screen in 47 multiple myeloma cell lines against the NCATS MIPE library collection: OCIMY7_PLB cell viability assay (AID 1918987). Note: nearly all actives have a fitted effect of over 65% in size. Note: potency is the fitted concentration of half-maximal effect. The gist of the method:
as §1

Test [3] is described as follows: Quantitative High-Throughput drug screen in 47 multiple myeloma cell lines against the NCATS MIPE library collection: OCIMY5_PLB cell viability assay (AID 1918988). Note: nearly all actives have a fitted effect of over 65% in size. Note: potency is the fitted concentration of half-maximal effect. Put shortly: as §1
Test [4] in a line: Quantitative High-Throughput drug screen in 47 multiple myeloma cell lines against the NCATS MIPE library collection: OPM1_PLB cell viability assay (AID 1918989). Note: nearly all actives have a fitted effect of over 40% in size. Note: potency is the fitted concentration of half-maximal effect. The gist of the method:
as §1

Test [5] in a line: Quantitative High-Throughput drug screen in 47 multiple myeloma cell lines against the NCATS MIPE library collection: U266_ATCC cell viability assay (AID 1919864). Note: potency is the fitted concentration of half-maximal effect; nearly all actives have a fitted effect of over 35% in size. Put shortly: as §1
Test [6] is described as follows: Quantitative High-Throughput drug screen in 47 multiple myeloma cell lines against the NCATS MIPE library collection: XG6_PLB cell viability assay (AID 1919865). Note: potency is the fitted concentration of half-maximal effect; nearly all actives have a fitted effect of over 40% in size. Put shortly:
as §1

The nature of test [7]: Quantitative High-Throughput drug screen in 47 multiple myeloma cell lines against the NCATS MIPE library collection: XG1_PLB cell viability assay (AID 1919866). Note: nearly all actives have a fitted effect of over 35% in size. Note: potency is the fitted concentration of half-maximal effect. Put shortly: as §1
Test [8] in a line: Quantitative High-Throughput drug screen in 47 multiple myeloma cell lines against the NCATS MIPE library collection: VP6_DJ cell viability assay (AID 1919867). Note: potency is the fitted concentration of half-maximal effect; nearly all actives have a fitted effect of over 40% in size. The gist of the method:
as §1

Test [9] can be described thus: Quantitative High-Throughput drug screen in 47 multiple myeloma cell lines against the NCATS MIPE library collection: PE2_PLB cell viability assay (AID 1919869). Note: nearly all actives have a fitted effect of over 35% in size. Note: potency is the fitted concentration of half-maximal effect. The gist of the method: as §1
The nature of test [10]: Quantitative High-Throughput drug screen in 47 multiple myeloma cell lines against the NCATS MIPE library collection: PCM6_Riken cell viability assay (AID 1919870). Note: nearly all actives have a fitted effect of over 30% in size. Note: potency is the fitted concentration of half-maximal effect. The gist of the method:
as §1

Test [11] in a line: Quantitative High-Throughput drug screen in 47 multiple myeloma cell lines against the NCATS MIPE library collection: RPMI8226_ATCC cell viability assay (AID 1919871). Note: potency is the fitted concentration of half-maximal effect; nearly all actives have a fitted effect of over 30% in size. The gist of the method: as §1
The nature of test [12]: Quantitative High-Throughput drug screen in 47 multiple myeloma cell lines against the NCATS MIPE library collection: KMS11_JCRBsus cell viability assay (AID 1919873). Note: nearly all actives have a fitted effect of over 50% in size. Note: potency is the fitted concentration of half-maximal effect. The gist of the method: as §1
Test [13] can be described thus: Quantitative High-Throughput drug screen in 47 multiple myeloma cell lines against the NCATS MIPE library collection: KMS28BM_JCRB cell viability assay (AID 1919874). Note: nearly all actives have a fitted effect of over 35% in size. Note: potency is the fitted concentration of half-maximal effect. The gist of the method:
as §1

Test [14] can be described thus: Quantitative High-Throughput drug screen in 47 multiple myeloma cell lines against the NCATS MIPE library collection: UTMC2_PLB cell viability assay (AID 1919868). Note: nearly all actives have a fitted effect of over 55% in size. Note: potency is the fitted concentration of half-maximal effect. Conditions: CellTiter-Glo ATP luminescence, 48 h; viability (% of DMSO control): at 45.8 µM (top of the series) unless noted. The gist of the method: as §1
(In general: Cellular ATP, detected with luciferase, serves as a proxy for viable cell number.)

The nature of test [15]: Quantitative High-Throughput drug screen in 47 multiple myeloma cell lines against the NCATS MIPE library collection: OPM2_DSMZ cell viability assay (AID 1919872). Note: nearly all actives have a fitted effect of over 30% in size. Note: potency is the fitted concentration of half-maximal effect. The gist of the method: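 Myeloma cells (500 per well) were exposed to MIPE 4.0 compounds by pin transfer and incubated 48 hours at 37C, 5% CO2. Viability was read as ATP by CellTiter-Glo luminescence, normalised to DMSO (100%) and media-only (0%) wells.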

Test [16] in a line: qHTS drug screen for cell cycle checkpoint inhibitors in PARPi-resistant BRCA-mutant ovarian cancer cell lines. (AID 1963452; calls by dose curve). Conditions: PEO1/OlaR viability, CellTiter-Glo luminescence, 96 h, stronger effect = lower value. Put shortly:
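PEO1, PEO4 and PEO1/OlaR ovarian cancer cells, 600 per well, exposed 96 h at 37C to a dilution series. Viability read by CellTiter-Glo luminescence, normalized to DMSO and empty wells; activity summarized as Z-AUC.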
(qHTS replaces the single test concentration by a dilution series.)

Test [17] is described as follows: qHTS for identification of novel therapeutic agents for treatment of microphthalmiaassociated transcription factor (MiT) renal cell carcinoma (RCC) (AID 1963991; calls by dose curve; note: potency is the fitted concentration of half-maximal effect). Conditions: CellTiter-Glo, 48 h; for z-score: stronger effect = lower value. Put shortly:
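Three TFE3-fusion RCC lines (UOK109, UOK124, UOK145), 500 cells/well in complete medium, were treated with MIPE 4.0 compounds for 48 hours at 37 C. Viability was by CellTiter-Glo luminescence, normalized to DMSO (100%) and empty wells (0%); curves fitted over 11 concentrations.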

Setting [18] is: measured here: PEO1 parental Z-AUC.

Inconclusive results are not listed. Calls of active or inactive are those of the source. Unless noted, calls come from the whole dose curve; as a rule, active = well fitted cell-killing curve with a large enough effect; inconclusive = small, poorly fitted or top-dose-only effect, or effect the other way; inactive = no such curve, though single readings can be large or run the other way.

In the case of `Fc1cc(-c2cccc3ncc(-c4cnn(C5CCNCC5)c4)nc23)cc(F)c1CN1CCOCC1`, the Potency in test [1] is 14.8 µM (active); in test [2], 6.62 µM (active); in test [3] it was 16.6 µM (active); in test [4] it was 8.33 µM (active); in test [5], 20.9 µM (active); in [6], 7.43 µM (active). Further, the Potency in [7] is 7.43 µM (active); in test [8] it was 9.35 µM (active); in test [9], 8.33 µM (active); in test [10], 7.43 µM (active); in test [11] it was 20.9 µM (active); in [12], 9.35 µM (active). In addition, the Potency in test [13] was 26.4 µM (active).
In the case of `COc1ccc(-n2nc(C(N)=O)c3c2C(=O)N(c2ccc(N4CCCCC4=O)cc2)CC3)cc1`, the Potency entry in test [1], in test [2], in test [3], in test [4], in test [7] and in test [14] was “inactive” in each case. Moreover, the Potency result in [9], in [10], in test [15], in test [12] and in test [13] was “inactive” throughout. Besides, the Z-AUC in [16] was 1.05 (inactive); in test [16] (setting [18]) it was 0.968; in test [16] (measured here: PEO4 Z-AUC), 0.601.
Turning to `CCn1nnc2c(N3CCOCC3)nc(-c3ccc(NC(=O)Nc4ccc(C(=O)N5CCN(C)CC5)cc4)cc3)nc21`, the Potency in test [1] was 0.148 µM (active); in [2], 3.72 µM (active); in test [3], 0.469 µM (active); in test [4], 0.0059 µM (active); in [14] it was 0.0053 µM (active); in test [10] it was 0.0332 µM (active). The Potency is 0.0526 µM (active) in test [11]; 0.0935 µM (active) in test [15]; 0.0235 µM (active) in test [12]; 0.0042 µM (active) in [13]; 0.526 µM (active) in [17] (TFE3-RCC UOK109 viability, active = Z-AUC below -0.8 in all three lines). In addition, the Z-AUC in test [16] was -0.869 (inactive); in test [16] (setting [18]), -1.58; in test [16] (measured here: PEO4 Z-AUC) it was -1.65. Further, the z-score in test [17] (TFE3-RCC UOK109 viability, measured here: UOK109 Z-AUC) was -1.28; in test [17] (TFE3-RCC viability, measured here: UOK124 Z-AUC) it was -1.68; in test [17] (TFE3-RCC viability, measured here: UOK145 Z-AUC), -1.94.
In the case of `N#CCNC(=O)c1ccc(-c2ccnc(Nc3ccc(N4CCOCC4)cc3)n2)cc1`, the Potency in [1] was 4.69 µM (active); in test [2] it was 5.26 µM (active); in [3] it was 13.2 µM (active); in [4], 11.8 µM (active); in test [5] it was 18.7 µM (active); in test [6], 2.64 µM (active). Further, the Potency in test [7] was 5.26 µM (active); in test [8] it was 3.72 µM (active); in [9] it was 2.96 µM (active); in test [10] it was 3.32 µM (active); in test [11], 16.6 µM (active); in [15] it was 20.9 µM (active). Besides, the Potency in test [12] and in test [13] was 7.43 µM (active) in each case. The Z-AUC in test [16] is -0.322 (inactive); in test [16] (setting [18]), 0.159; in [16] (measured here: PEO4 Z-AUC), 0.613.
As to `CCCCc1nc2cc(C=CC(=O)NO)ccc2n1CCN(CC)CC`, the Potency in test [1] was 0.372 µM (active); in [2] it was 0.935 µM (active); in test [3] it was 0.0418 µM (active); in test [4], 0.148 µM (active); in [5], 0.935 µM (active); in [7] it was 1.48 µM (active). Besides, the Potency is 0.0105 µM (active) in test [8]; 0.264 µM (active) in test [14]; 1.66 µM (active) in test [9]; 0.0132 µM (active) in test [10]; 1.32 µM (active) in test [11]; 0.833 µM (active) in test [15]. Moreover, the values for the Potency in test [12] and in test [13] were 0.372 µM (active) and 0.187 µM (active), respectively.

The values above are taken from PubChem BioAssay (NCATS).
